Assay [1] in a line: qHTS assay to identify small molecule agonists of the RXR signaling pathway - cell viability counter screen (AID 1159529). For activity change, negative = cytotoxicity: series mostly up to about 77 µM. Note: nearly all actives have a fitted effect of over 50% in size. Note: potency is the fitted concentration of half-maximal effect. The essentials: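 RXR-alpha-UAS-bla HEK 293T cells in medium with 2% charcoal-stripped FBS were pre-incubated 5 hr, then compound-treated 16 hr at 37 C. Viability was read by CellTiter-Glo luminescence in the same wells as the beta-lactamase assay, with tetraoctyl ammonium bromide as positive control.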
On the technique in general: qHTS replaces the single test concentration by a dilution series.

Assay [2] is described as follows: qHTS assay to identify small molecule antagonists of the retinoid acid receptor (RAR) signaling pathway - cell viability counter screen (AID 1159551). Note: nearly all actives have a fitted effect of over 35% in size. Note: potency is the fitted concentration of half-maximal effect. The essentials:
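ATP-based viability, C3RL4 cells, 6 h at 37 C with 1 uM final retinol co-added after compound; luminescence read 30 min post CellTiter-Glo, RT.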

A short description of assay [3]: qHTS assay to identify small molecule antagonists of the retinoic acid receptor (RAR) signaling pathway (AID 1159552; note: nearly all actives have a fitted effect of over 50% in size; note: potency is the fitted concentration of half-maximal effect). Summed up:
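Retinol signaling pathway inhibitors screened in C3RL4 RARE-luciferase reporter cells seeded overnight at 37 C, then compounds added with 1 uM (final) retinol as pathway substrate. After 6 hr at 37 C, luciferase luminescence read after 30 min at room temperature.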

Assay [4] in a line: qHTS assay to identify small molecule antagonists of the estrogen related receptor (ERR) signaling pathway from Tox21 library - cell viability counter screen (AID 1224834). Note: nearly all actives have a fitted effect of over 30% in size. Note: potency is the fitted concentration of half-maximal effect. Summed up: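 Compounds in DMSO were pinned onto ERR cells that had been incubated for 6 h, and the plates were held at 37 C for 17.5 h. CellTiter-Fluor reagent was then added and fluorescence was measured after 30 min.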

The target in assay [5] is Luciferin 4-monooxygenase (Photinus pyralis) (UniProt P08659). In words: qHTS assay to identify small molecule inhibitors of firefly luciferase (AID 1224835). Note: nearly all actives have a fitted effect of over 25% in size. Note: potency is the fitted concentration of half-maximal effect. The essentials: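 Biochemical qHTS: compounds run as interplate titrations against purified firefly enzyme, with D-luciferin and ATP each at its KM concentration. Light output recorded by CCD imaging.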
Luciferin 4-monooxygenase (Photinus pyralis), sequence (P08659 whole entry, looked up): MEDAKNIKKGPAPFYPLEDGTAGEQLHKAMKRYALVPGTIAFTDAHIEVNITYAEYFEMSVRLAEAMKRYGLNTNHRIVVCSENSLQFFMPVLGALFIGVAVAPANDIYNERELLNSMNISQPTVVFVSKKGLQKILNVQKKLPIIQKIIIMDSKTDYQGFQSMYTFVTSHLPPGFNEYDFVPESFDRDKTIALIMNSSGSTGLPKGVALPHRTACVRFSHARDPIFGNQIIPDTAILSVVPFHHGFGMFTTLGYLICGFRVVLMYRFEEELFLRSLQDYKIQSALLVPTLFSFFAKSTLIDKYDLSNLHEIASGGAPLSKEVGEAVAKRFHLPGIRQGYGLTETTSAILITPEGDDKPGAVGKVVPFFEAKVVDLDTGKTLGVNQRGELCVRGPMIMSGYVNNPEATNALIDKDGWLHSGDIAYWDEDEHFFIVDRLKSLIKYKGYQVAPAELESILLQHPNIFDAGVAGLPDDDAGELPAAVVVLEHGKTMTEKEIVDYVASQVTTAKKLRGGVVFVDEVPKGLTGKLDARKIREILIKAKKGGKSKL
Assay [6] is described as follows: qHTS assay to identify small molecule agonists of the constitutive androstane receptor (CAR) signaling pathway - cell viability counter screen (AID 1224836). For viability change, negative = cytotoxic: series mostly up to about 92 µM. Note: nearly all actives have a fitted effect of over 45% in size. Note: potency is the fitted concentration of half-maximal effect. The essentials: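 HepG2 cells stably carrying hCAR and a CYP2B6-2.2kb reporter; 15-concentration compounds plus PK11195 (final 0.75 uM), 23 hr at 37 C/5% CO2. Viability read by CellTiter-Fluor fluorescence.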

Assay [7] can be described thus: qHTS assay to identify small molecule antagonists of the constitutive androstane receptor (CAR) signaling pathway - cell viability counter screen (AID 1224837). For activity change, negative = cytotoxicity: series mostly up to about 92 µM. Note: nearly all actives have a fitted effect of over 45% in size. Note: potency is the fitted concentration of half-maximal effect. The essentials: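 Cells are seeded, rested 4 hr at 37 C/5% CO2, dosed with compound (15-point series) and 50 nM CITCO, incubated a further 23 hr, and then CellTiter-Fluor reagent is added before fluorescence is read. The line is HepG2 with stable hCAR and CYP2B6-2.2kb.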

In assay [8] the target is Nuclear receptor subfamily 1 group I member 3 (Homo sapiens) (UniProt Q14994). In words: qHTS assay to identify small molecule antagonists of the constitutive androstane receptor (CAR) signaling pathway (AID 1224838).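 Note: HepG2 cells stably expressing hCAR with CYP2B6 luciferase reporter stimulated by CITCO; nearly all actives have a fitted effect of over 40% in size.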 Note: potency is the fitted concentration of half-maximal effect. The essentials:
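Luminescence from a CYP2B6-2.2kb promoter reporter in hCAR-expressing HepG2 cells reflects CAR signaling. Cells received compounds at 15 concentrations and 50 nM CITCO (final), then incubated 24 h at 37 C/5% CO2.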

Assay [9] can be described thus: qHTS assay to identify small molecule antagonists of the estrogen related receptor signaling pathway with the pleiotropic PPARgamma coactivator (PGC) from Tox21 10K library - cell viability counter screen (AID 1224840; active = well fitted cell-killing curve with a large enough effect in the repeat runs, not every such curve was filed as active; note: nearly all actives have a fitted effect of over 40% in size; note: potency is the fitted concentration of half-maximal effect). The essentials:
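Cell viability is measured by CellTiter-Fluor fluorescence in PGC/ERR cells that receive compounds after a 6-hour attachment period and are then incubated 17.5 hours at 37 C.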

Assay [10] is described as follows: qHTS assay to identify small molecule antagonists of the estrogen related receptor signaling pathway with the pleiotropic PPARgamma coactivator (PGC) from Tox21 10K library (AID 1224841; call rule not given here; note: actives are mostly falling curves and most rising ones were filed inactive; nearly all actives have a fitted effect of over 50% in size; note: potency is the fitted concentration of half-maximal effect; for activity, negative = inhibition: series mostly up to about 92 µM). The essentials:
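Cells stably carrying the PGC/ERR reporter, seeded at 2,000 per well, received pin-transferred compounds 6 h post-plating. Exposure lasted 18 h at 37 C. Signal: One-Glo luminescence.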

The nature of assay [11]: qHTS assay to identify small molecule agonists of the estrogen related receptor signaling pathway with the pleiotropic PPARgamma coactivator (PGC) from Tox21 10K library (AID 1224842). Note: nearly all actives have a fitted effect of over 15% in size. Note: potency is the fitted concentration of half-maximal effect. The essentials:
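PGC/ERR reporter cell line, 2,000 cells per well, incubated 6 h at 37 C before 23 nL compound in DMSO was added. After 18 h at 37 C, One-Glo luminescence read following 30 min at room temperature.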

The nature of assay [12]: qHTS assay to identify small molecule agonists of the retinoic acid receptor (RAR) signaling pathway (AID 1159553). Note: potency is the fitted concentration of half-maximal effect. Summed up: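 Quantitative high-throughput format: the Tox21 10K library was tested on C3RL4 RARE-luciferase cells for 6 hr at 37 C and 5% CO2, with luminescence measured after a 30 min room-temperature reagent step.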
Assay [13] concerns the target Nuclear receptor subfamily 1 group I member 3 (Homo sapiens) (UniProt Q14994). In words: qHTS assay to identify small molecule agonists of the constitutive androstane receptor (CAR) signaling pathway (AID 1224839). Note: series mostly up to about 92 µM; nearly all actives have a fitted effect of over 15% in size. The essentials:
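HepG2 cells stably co-transfected with hCAR and a CYP2B6-2.2kb luciferase reporter; compounds at 15 concentrations with 0.75 uM PK11195 present. After 24 hr at 37 C, luciferase read by ONE-Glo luminescence.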

SMILES strings stand for the structures. Results filed as inconclusive are left out. Values without a mark were called inactive. Activity calls are given as the source filed them. Unless noted, calls come from the whole dose curve; as a rule, active = well fitted curve in the direction sought with a large enough effect in the repeat runs; inconclusive = weak or mixed curves; inactive = no such curve, though single readings can be large; an effect the other way counts as inactive or inconclusive.
% is set by controls: 0 for no effect and ±100 for the full control effect.

Nuclear receptor subfamily 1 group I member 3 (Homo sapiens), sequence (Q14994 whole entry, looked up): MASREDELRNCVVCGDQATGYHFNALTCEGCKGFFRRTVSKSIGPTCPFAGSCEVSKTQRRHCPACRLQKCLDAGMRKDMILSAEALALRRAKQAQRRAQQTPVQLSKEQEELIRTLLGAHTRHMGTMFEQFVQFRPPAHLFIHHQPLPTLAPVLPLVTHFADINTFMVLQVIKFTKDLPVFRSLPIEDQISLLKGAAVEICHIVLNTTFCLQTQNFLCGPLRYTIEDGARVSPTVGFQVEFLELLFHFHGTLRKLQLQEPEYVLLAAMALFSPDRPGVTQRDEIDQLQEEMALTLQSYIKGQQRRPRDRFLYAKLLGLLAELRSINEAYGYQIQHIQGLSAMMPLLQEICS

As for `CCN(Cc1cccc(S(=O)(=O)O)c1)c1ccc(C(=C2C=CC(=[N+](CC)Cc3cccc(S(=O)(=O)O)c3)C=C2)c2ccccc2S(=O)(=O)[O-])cc1`, the Potency entry in [1] and in assay [11] was “inactive” each time. Also, the Potency in assay [2] is 15.4 µM (active); in assay [3], 13.7 µM (active); in assay [4] it was 30.7 µM (active); in [5], 20.1 µM (active); in assay [6], 34.5 µM (active); in [7], 34.5 µM (active). Also, the Potency in assay [8] is 15.4 µM (active); in assay [9], 27.4 µM (active); in assay [10], 8.67 µM (active).
In the case of `O=C(O)CCC(=O)c1ccc(-c2ccccc2)cc1`, the Potency result in assay [1], in [2], in [3], in assay [4], in assay [6] and in [7] was “inactive” throughout. Besides, the Potency entry in assay [8], in [13] and in [9] was “inactive” in each case. For the same compound, the results for the Potency in assay [12] and in assay [5] were 11.9 µM (active) and 6.92 µM (active), respectively.
Regarding `O=C(NS(=O)(=O)/C=C/c1ccccc1)c1ccc(F)cc1Cl`, the Potency result in assay [1], in assay [2], in assay [3], in assay [4], in assay [5] and in assay [6] was “inactive” each time. For the same compound, the Potency result in assay [7], in assay [8], in assay [13] and in assay [10] was “inactive” each time. The Potency in assay [11] was 13.7 µM (active).
With `CC1=CC[C@@H]2C[C@H]1C2(C)C`, the activity change, negative = cytotoxicity in [1] is -11.8% [at 15.8 µM]; in assay [2], -0.147% [at 19 µM]; in [7], -2.4% [at 19 µM]. Moreover, in assay [3], the activity, negative = inhibition was 70.7% [at 19 µM]. Besides, the figures for the viability change, negative = cytotoxic in assay [4], in [6] and in [9] were 2.93% [at 19 µM], 1.82% [at 19 µM] and -1.25% [at 19 µM], respectively.
On to `CCOC(=O)C(C)O` (configuration not stated), for which the Potency entry in assay [1], in assay [2], in assay [3], in assay [12], in assay [4] and in assay [5] was “inactive” throughout. The Potency result in assay [6], in assay [7], in assay [8], in assay [13] and in assay [9] was “inactive” throughout.
As to `CCC1CCC(CCC(=O)O)C1` (configuration not stated), the Potency result in [1], in assay [2], in assay [3], in [12], in [4] and in assay [5] was “inactive” each time. Besides, the Potency result in [6], in assay [7], in assay [8], in [13], in assay [10] and in assay [11] was “inactive” each time.
Regarding `CN1CCCN(C(c2ccccc2)c2ccc(Cl)cc2)CC1` (configuration not stated), the Potency is 7.56 µM (active) in assay [1]; 23.7 µM (active) in assay [3]; 26.6 µM (active) in assay [6]; 29.8 µM (active) in assay [7]; 26.6 µM (active) in assay [9]. The Potency entry in assay [2], in [5], in [13], in [10] and in [11] was “inactive” each time.
Take `C=C(C)c1ccccc1`: the Potency result in assay [1], in assay [2], in [3], in assay [12], in assay [4] and in assay [5] was “inactive” each time. For the same compound, the Potency entry in assay [6], in assay [7], in [8], in assay [13] and in assay [9] was “inactive” throughout.
Regarding `O=C(O)c1cccc(Oc2ccccc2)c1`, the Potency entry in assay [2], in [3], in assay [12], in assay [5], in assay [6] and in [7] was “inactive” each time. In addition, the Potency entry in [8], in assay [13], in [9], in assay [10] and in assay [11] was “inactive” in each case.
As to `c1ccc(CCCc2ccncc2)cc1`, the Potency result in assay [2], in assay [3], in assay [4], in assay [6], in assay [7] and in [9] was “inactive” in each case. Moreover, in assay [12], the Potency was 68.6 µM (active).
